# Source: PubChem BioAssay (NCI)
# Compounds without any hit were thinned out: in the full panel of roughly 83,000, 20% have a hit.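 48-hour exposure, single concentration, 96-well plates; percent growth endpoint where 0 means no net growth. Active: below 10.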 Values without a mark were called inactive. The source made the active and inactive calls.
# How the values were obtained:
# Test in all cases: NCI-60 one-dose screen, 48 h (100 = growth as untreated, 0 = no growth, -100 = all killed)
# Details in all cases: 10 µM unless noted
# [1] = system: T-47D breast
# [2] = system: BT-549 breast
# [3] = system: MDA-MB-435 melanoma
# [4] = system: SW-620 colon
# [5] = system: MCF7 breast
# [6] = system: HCT-116 colon
# [7] = system: HCC-2998 colon
# [8] = system: KM12 colon
SMILES,growth [1],growth [2],growth [3],growth [4],growth [5],growth [6],growth [7],growth [8]
COc1c(Cl)cc(Cl)c2ccc(C=C3C(=O)NC(=S)NC3=O)nc12,101%,90.2%,106%,104%,90.7%,-76.2% (active),99.2%,112%
O=S(=O)(NCCNc1nccc(-c2c(-c3cccc(F)c3)nc3occn23)n1)c1cccc2ccccc12,29.9%,78.3%,32.8%,72.1%,27.8%,36.1%,79.7%,49.6%
C/C(=C(/c1ccccc1)c1ccc(OCC(O)CN2CCOCC2)cc1)c1ccccc1 (stereo unspecified),60.3%,93.3%,90.7%,88.6%,84.2%,46.3%,102%,63.6%
O=C(Cc1ccc(/C=C/C(=O)c2ncc[nH]2)cc1)Nc1ccc(C(F)(F)F)cc1,29.2%,44%,-1.95% (active),-16.1% (active),10.3%,-58.7% (active),59.3%,-41.3% (active)
CC(Oc1ccc(C(=O)NS(=O)(=O)C(C)(C)C)cc1C(F)(F)F)c1ccc(Oc2ccccc2)cn1 (stereo unspecified),60.5%,67.2%,-4.12% (active),58.4%,38.9%,60.1%,86.9%,52.7%
COc1cc(-c2nc3occn3c2-c2ccnc(NCCNS(=O)(=O)c3ccc(Cl)cc3)n2)ccc1F,51.6%,95.5%,62.2%,109%,65.5%,63.6%,103%,86.9%
CC1=CC[C@@H]2CC[C@]3(C)[C@H](CC[C@@H]4[C@@]5(C)CCCNC(C)(C)[C@@H]5CC[C@]43C)[C@H]2[C@@H]1C,65%,97.1%,-17.3% (active),-66.3% (active),-28.2% (active),-32.1% (active),-51.5% (active),-53% (active)
COc1ccc(-c2nc(N=Nc3c(O)[nH]c4ccccc34)nc(N3CCOCC3)c2C#N)cc1,65.4%,62.8%,79.1%,66.8%,60.6%,29.7%,95%,73.4%
Cc1cc(C)n(Nc2nc3ccccc3[nH]c2=O)c(=O)c1C#N,86%,106%,103%,98.5%,82.6%,96.1%,103%,92.9%
O=C(OCc1nc2nc(Cl)nc(N3CCOCC3)c2[nH]1)n1ccnc1,-49.2% (active),9.52% (active),-55.1% (active),-59.1% (active),4.72% (active),-82.4% (active),65.3%,13.7%
CCCCCCCCCCCC(=O)C(CCCCCCCCCC)C(=O)Nc1ccccc1 (stereo unspecified),92.1%,114%,110%,107%,108%,93.8%,101%,106%
CS(=O)(=O)OCCN(CCOS(C)(=O)=O)c1ccc(/C=N/Nc2ccc([N+](=O)[O-])cc2[N+](=O)[O-])cc1,76%,99.3%,94.1%,73.4%,66.5%,83.9%,80.2%,99.6%
Cc1c2c(cc[n+]1Cc1ccccc1)c1ccc(OCC3CCCCC3)cc1n2CC1CCCCC1,-74.1% (active),-91% (active),-84.9% (active),-96.6% (active),-92.3% (active),-98.3% (active),-93.2% (active),-99.9% (active)
Clc1cc(Cl)cc(N2N=C(c3cccc(Nc4ccncc4)c3)CC2c2ccccc2)c1 (stereo unspecified),77.7%,78.2%,-38.9% (active),-68.6% (active),-11% (active),38.7%,-58.8% (active),-8.16% (active)
COc1ccc(NC(=O)c2sc3nc(C)c(C(=O)c4ccc(OC)cc4)cc3c2N)cc1,59.6%,49.1%,-26.2% (active),34.9%,25.3%,21.8%,89.4%,46.9%
N#C/C(=C\c1ccc(Br)cc1)n1nnc2cccc(F)c21,21.7%,17.6%,-18% (active),-48% (active),12.6%,2.67% (active),19.2%,7.22% (active)

SMILES,growth [1],growth [2],growth [3],growth [4],growth [5],growth [6],growth [7],growth [8]
COc1ccc(C2=NN(C(C)=O)C(c3cn(Cc4ccc(Cl)cc4)c4ccccc34)C2)cc1 (stereo unspecified),51.8%,97.1%,96.5%,98.2%,84.5%,86.3%,95.5%,86.4%
Fc1ccccc1CSc1ncnc2nc[nH]c12,97.7%,137%,109%,96%,96.9%,97.6%,111%,112%
c1ccc(C2CC(c3cccc(Nc4ccncc4)c3)=NN2c2ccccc2)cc1 (stereo unspecified),92.1%,92.7%,15.3%,-44.4% (active),14.4%,-67.1% (active),3.07% (active),44.7%
N#CSCC1CC(O)(c2ccccc2)C(c2ccccc2)C(c2ccc(F)cc2)O1 (stereo unspecified),9.18% (active),5.69% (active),-0.166% (active),-1.6% (active),5.64% (active),-63.9% (active),74.8%,4.67% (active)
CC(N)C(=O)NNc1n[nH]c(=S)n1N (stereo unspecified),98.6%,87.1%,96.1%,93.1%,93.7%,103%,102%,102%
CN(C)C(=O)c1cc2cnc(Nc3ccc(-c4csc5c(=O)cc(N6CCOCC6)oc45)cc3)nc2n1C1CCCC1,-4.72% (active),-79.1% (active),-38.7% (active),-45.6% (active),-46.8% (active),-29.2% (active),-44.6% (active),-86.9% (active)
O=C(CN1CCOCC1)Nc1ccc2ncnc(Nc3ccc(Oc4cccc(C(F)(F)F)c4)c(Cl)c3)c2c1,19.5%,70.1%,65.5%,82.2%,34.2%,45.1%,87.1%,74.2%
CCOc1ccc(/C=N/Nc2cc(C)nc3ccc(Cl)cc23)cc1,60.3%,80.6%,40.9%,-72.8% (active),1.28% (active),-75.3% (active),27.5%,33.3%
COc1ccc(-c2nc(SCC(C)C)nc(N/N=C(/C)c3ccc(OC)c(OC)c3)c2C#N)cc1,54.7%,97.8%,87.9%,84.4%,80.6%,96.6%,92.4%,74%
C=C1C(=O)O[C@H]2[C@H]1CC/C(COC(=O)CCCCCC(=O)OC/C1=C/CC[C@@]3(C)O[C@H]3[C@H]3OC(=O)C(=C)[C@@H]3CC1)=C\CC[C@@]1(C)O[C@@H]21,1.26% (active),35.7%,30.8%,8.05% (active),12.8%,-37.3% (active),84.5%,62.8%
C=CCn1c(SCC(=O)Nc2ccc(C(=O)/C=C/c3cc(OC)c(OC)c(OC)c3)cc2)nnc1-c1cc(-c2ccc(S(C)(=O)=O)cc2)nc2ccccc12,85.6%,79.4%,88.6%,77%,50.6%,27.4%,111%,75.2%
COc1ccc(C(=O)c2cc3c(N)c(C(=O)Nc4cccc(OC)c4)sc3nc2C)cc1,62.6%,45.6%,-14.3% (active),30.1%,23.4%,11.1%,19.5%,20.9%
Cc1ccccc1CNc1ccc(N2CCOCC2)cc1,106%,102%,102%,98%,102%,104%,105%,100%
CCOC(=O)c1cnc2c(cnn2CC)c1NN=C(C)C,87.7%,91%,108%,104%,88.7%,86.5%,94.9%,96.5%
COc1ccc(/C=C/C(=O)c2ccc(Nc3ncnc4ccccc34)cc2)cc1OC,78.6%,56.3%,7.77% (active),27.5%,16.1%,9.59% (active),29.9%,16.3%
COc1cccc(CCC(=O)c2cc3c(N)c(C(=O)Nc4ccccc4)sc3nc2C)c1,38.2%,44.8%,-44.5% (active),22.2%,10.5%,14.4%,45.1%,23%
